Records with an inconclusive call do not appear. Where a call stands in place of a potency, no number is given. Calls of active or inactive are those of the source. Calls follow the shape of the dose curve; as a rule, active = well fitted inhibition curve with a large enough effect; inconclusive = small, poorly fitted or top-dose-only effect; inactive = flat fitted curve, though single readings scatter.
The molecules below were run on CP191 (assay: qHTS profiling for inhibitors of Plasmodium falciparum proliferation (AID 504749; also: nearly all actives have a fitted effect of over 60% in size)). Conditions: P. falciparum in erythrocytes, SYBR Green DNA, 72 h; series mostly up to 28.7 µM.
In short: (§1)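 Infected RBCs, 0.3% parasitemia/2.5% Hct final; cpd 72 h, 37 C, 5% CO2; lysis buffer with saponin/triton/SYBR Green I, o/n RT dark; FI 485/535; norm. to artemisinin (0.29 uM) and DMSO.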
`Nc1ccc(S(N)(=O)=O)cc1` was tested, and the Potency was “inactive”. With `C[C@H](Cn1cnc2c(N)ncnc21)OCP(=O)(O)O` the Potency was “inactive”. `CCOc1cc(CC(=O)N[C@@H](CC(C)C)c2ccccc2N2CCCCC2)ccc1C(=O)O` was tested, and the Potency was “inactive”. With `Oc1ccc(OCc2ccccc2)cc1` the Potency was “inactive”. For `Cc1cccc(C)c1OCC(=O)N[C@@H](Cc1ccccc1)[C@@H](O)C[C@H](Cc1ccccc1)NC(=O)[C@H](C(C)C)N1CCCNC1=O`, the Potency was 5620 nM (active). With `CNC[C@@H](O)[C@@H](O)[C@H](O)[C@H](O)CO` the Potency was “inactive”. `CCC1=C(C)CN(C(=O)NCCc2ccc(S(=O)(=O)NC(=O)NC3CCC(C)CC3)cc2)C1=O` (stereo unspecified) was tested, and the Potency was “inactive”. In the case of `COc1cc(OC)c(C(=O)CCCN2CCCC2)c(OC)c1`, the Potency is reported as “inactive”. With `O=P(O)(O)C(O)(Cn1ccnc1)P(=O)(O)O` the Potency was “inactive”. With `c1ccc2[nH]c(-c3cscn3)nc2c1` the Potency was “inactive”. With `Cc1cc2cc3c(C)cc(=O)oc3c(C)c2o1` the Potency was “inactive”. `CC(C)[C@H](N)C(=O)OCCOCn1cnc2c(=O)[nH]c(N)nc21` was tested, and the Potency was “inactive”. For `CCCCN(CCCC)CCC(O)c1cc2c(Cl)cc(Cl)cc2c2cc(C(F)(F)F)ccc12` (stereo unspecified), the Potency was 12.6 nM (active). `Cc1cc(=O)oc2cc(O)ccc12` was tested, and the Potency was “inactive”. For `Nc1cc(C(Cl)=C(Cl)Cl)c(S(N)(=O)=O)cc1S(N)(=O)=O`, the Potency was “inactive”. For `C[C@]12CCC(=O)C=C1CC[C@@H]1[C@H]2[C@@H](O)C[C@@]2(C)[C@H]1CC[C@]2(O)C(=O)CO`, the Potency was “inactive”. With `Cc1c(OCC(F)(F)F)ccnc1CS(=O)c1nc2ccccc2[nH]1` (stereo unspecified) the Potency was “inactive”. With `C[Se]CCC(N)C(=O)O` (stereo unspecified) the Potency was “inactive”. For `CN(C)c1ccc2nc3ccc(=[N+](C)C)cc-3sc2c1`, the Potency was 79.4 nM (active). For `O=C(NCCO[N+](=O)[O-])c1cccnc1`, the Potency was “inactive”. In the case of `CCCCc1ccc2nc(NC(=O)OC)[nH]c2c1`, the Potency is reported as “inactive”. With `O=C(O)c1cccc(-c2noc(-c3ccccc3F)n2)c1` the Potency was “inactive”. For `O=C(O)c1cc(=O)c2c(OCC(O)COc3cccc4oc(C(=O)O)cc(=O)c34)cccc2o1`, the Potency was “inactive”. For `CC1(C)NC(=O)N(c2ccc([N+](=O)[O-])c(C(F)(F)F)c2)C1=O`, the Potency was “inactive”. In the case of `O=C(O)CCNC(=O)c1ccc(N=Nc2ccc(O)c(C(=O)O)c2)cc1`, the Potency is reported as “inactive”. For `Cc1ncc([N+](=O)[O-])n1CC(C)O` (stereo unspecified), the Potency was “inactive”. With `Cc1nc2n(c(=O)c1CCN1CCC(c3noc4cc(F)ccc34)CC1)CCCC2` the Potency was “inactive”. With `N[C@@H](Cc1cc(I)c(Oc2cc(I)c(O)c(I)c2)c(I)c1)C(=O)O` the Potency was “inactive”.

These molecules were tested on CP192 in the same assay as above. Conditions: P. falciparum in erythrocytes, SYBR Green DNA, 72 h; series mostly up to 28.7 µM.
In short: as §1
`Nc1ccc(S(N)(=O)=O)cc1` was tested, and the Potency was “inactive”. `C[C@H](Cn1cnc2c(N)ncnc21)OCP(=O)(O)O` was tested, and the Potency was “inactive”. `CCOc1cc(CC(=O)N[C@@H](CC(C)C)c2ccccc2N2CCCCC2)ccc1C(=O)O` was tested, and the Potency was “inactive”. `Oc1ccc(OCc2ccccc2)cc1` was tested, and the Potency was “inactive”. For `Cc1cccc(C)c1OCC(=O)N[C@@H](Cc1ccccc1)[C@@H](O)C[C@H](Cc1ccccc1)NC(=O)[C@H](C(C)C)N1CCCNC1=O`, the Potency was 6750 nM (active). `CNC[C@@H](O)[C@@H](O)[C@H](O)[C@H](O)CO` was tested, and the Potency was “inactive”. With `CCC1=C(C)CN(C(=O)NCCc2ccc(S(=O)(=O)NC(=O)NC3CCC(C)CC3)cc2)C1=O` (stereo unspecified) the Potency was “inactive”. For `COc1cc(OC)c(C(=O)CCCN2CCCC2)c(OC)c1`, the Potency was “inactive”. With `O=P(O)(O)C(O)(Cn1ccnc1)P(=O)(O)O` the Potency was “inactive”. With `c1ccc2[nH]c(-c3cscn3)nc2c1` the Potency was “inactive”. For `Cc1cc2cc3c(C)cc(=O)oc3c(C)c2o1`, the Potency was “inactive”. With `CC(C)[C@H](N)C(=O)OCCOCn1cnc2c(=O)[nH]c(N)nc21` the Potency was “inactive”. In the case of `CCCCN(CCCC)CCC(O)c1cc2c(Cl)cc(Cl)cc2c2cc(C(F)(F)F)ccc12` (stereo unspecified), the Potency is reported as 10.2 nM (active). In the case of `Cc1cc(=O)oc2cc(O)ccc12`, the Potency is reported as “inactive”. `Nc1cc(C(Cl)=C(Cl)Cl)c(S(N)(=O)=O)cc1S(N)(=O)=O` was tested, and the Potency was “inactive”. In the case of `C[C@]12CCC(=O)C=C1CC[C@@H]1[C@H]2[C@@H](O)C[C@@]2(C)[C@H]1CC[C@]2(O)C(=O)CO`, the Potency is reported as “inactive”. For `Cc1c(OCC(F)(F)F)ccnc1CS(=O)c1nc2ccccc2[nH]1` (stereo unspecified), the Potency was “inactive”. `C[Se]CCC(N)C(=O)O` (stereo unspecified) was tested, and the Potency was “inactive”. With `CN(C)c1ccc2nc3ccc(=[N+](C)C)cc-3sc2c1` the Potency was 67.5 nM (active). With `O=C(NCCO[N+](=O)[O-])c1cccnc1` the Potency was “inactive”. In the case of `CCCCc1ccc2nc(NC(=O)OC)[nH]c2c1`, the Potency is reported as “inactive”. `O=C(O)c1cccc(-c2noc(-c3ccccc3F)n2)c1` was tested, and the Potency was “inactive”. In the case of `O=C(O)c1cc(=O)c2c(OCC(O)COc3cccc4oc(C(=O)O)cc(=O)c34)cccc2o1`, the Potency is reported as “inactive”. With `CC1(C)NC(=O)N(c2ccc([N+](=O)[O-])c(C(F)(F)F)c2)C1=O` the Potency was “inactive”. In the case of `O=C(O)CCNC(=O)c1ccc(N=Nc2ccc(O)c(C(=O)O)c2)cc1`, the Potency is reported as “inactive”. For `Cc1ncc([N+](=O)[O-])n1CC(C)O` (stereo unspecified), the Potency was “inactive”. With `Cc1nc2n(c(=O)c1CCN1CCC(c3noc4cc(F)ccc34)CC1)CCCC2` the Potency was “inactive”. With `N[C@@H](Cc1cc(I)c(Oc2cc(I)c(O)c(I)c2)c(I)c1)C(=O)O` the Potency was “inactive”.

Reference: PubChem BioAssay (NCATS)
Potency is read from the fitted curve at half-maximal effect.
